Test results reported in PubChem BioAssay (NCI).
This is part of a sample that, as a whole, favours compounds with a hit. Of some 83,000 tested, about 20% had one in any assay.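 Treatment: one concentration, 48 hours, 96-well format. Scoring: percent growth, with anything below 10 considered active.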 Values without a mark were called inactive. Calls of active or inactive are those of the source.

How the values were obtained:
Test in all cases: NCI-60 one-dose screen, 48 h (100 = growth as untreated, 0 = no growth, -100 = all killed)
Settings in all cases: 10 µM unless noted
SR leukemia = tested on: SR leukemia
RPMI-8226 leukemia = tested on: RPMI-8226 leukemia
OVCAR-8 ovarian = tested on: OVCAR-8 ovarian
OVCAR-4 ovarian = tested on: OVCAR-4 ovarian
SK-OV-3 ovarian = tested on: SK-OV-3 ovarian
IGROV1 ovarian = tested on: IGROV1 ovarian
HS 578T breast = tested on: HS 578T breast
NCI/ADR-RES ovarian = tested on: NCI/ADR-RES ovarian
OVCAR-3 ovarian = tested on: OVCAR-3 ovarian

Compound	growth (SR leukemia)	growth (RPMI-8226 leukemia)	growth (OVCAR-8 ovarian) [%]	growth (OVCAR-4 ovarian) [%]	growth (SK-OV-3 ovarian) [%]	growth (IGROV1 ovarian)	growth (HS 578T breast)	growth (NCI/ADR-RES ovarian) [%]	growth (OVCAR-3 ovarian)
CC(O)c1cc2ccccc2c(=O)o1 (centres undefined)	96.2%	96.8%	102	100	99.8	107%	103%	101	
Cc1ccc(-c2nnc(SCc3ccc(O)c4ncccc34)o2)cc1	32.8%	12.8%	12.2	15.8	14.1	13.7%	15.5%	10.7	28.4%
C=C(C)[C@@H]1CC[C@]2(COC)CC[C@]3(C)[C@H](CC[C@@H]4[C@@]5(C)CCCNC(C)(C)[C@@H]5CC[C@]43C)[C@@H]12	-54.9% (active)	-36.8% (active)	79.2	28.7	102	37.2%	37.8%	51.3	
Nc1ncc(-c2ccc3ncnc(N4CCc5cc(F)c(Cl)cc54)c3c2)cn1	18%	-14.7% (active)	33.5	31.7	20.5	-11.2% (active)	-12.8% (active)	38.4	13.5%
Cc1ccc(S(=O)(=O)N(CC[C@@H]2C[C@H]2c2cc3ccccc3o2)S(=O)(=O)c2ccc(C)cc2)cc1	128%	101%	96.8	76.8	101	101%	98.6%	94	
CC(C)(C)n1nnnc1C(Nc1cccc2c1OCO2)c1cc2cccc3ccc4cccc1c4c32 (centres undefined)	82.3%	55.3%	90	79.2	94.5	81.2%	88.7%	83.5	
CN(Cc1ccccc1)S(=O)(=O)/N=C1\NC(=O)NC1=C(Cl)Cl	-0.359% (active)	-1.12% (active)	93.9	91.8	110	3.38% (active)	96.7%	81.5	-81.7% (active)
